From PubChem BioAssay
An excerpt weighted towards active compounds, which were near 21% of everything screened.
Pf growth 96h = P. falciparum growth inhibition at 96 hour, primary screen for plastid delayed-death inhibitors. 320,000 compounds, 6.9% hits. P. falciparum luciferase reporter growth, 96 h. Potency, µM (doses to about 28.7 µM), for the others: top-dose activity change, negative = inhibition, usual class: inhibitors. AID 504834; note: potency is the fitted concentration of half-maximal effect; % is set by controls: 0 for no effect and ±100 for the full control effect
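Readout is luminescence from an integrated firefly luciferase in P. falciparum. Red cells, 2% hematocrit and 0.05% parasitemia final, were cultured with compound through two parasite generations (96 hours) at 37 C, 5% CO2.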
CHX counter = counter-screen for Shiga toxin inhibitors: cycloheximide protein synthesis inhibition; cell reporter, cycloheximide protein synthesis inhibition counterscreen; max response, %; 300,000 compounds, 12% hits; AID 2314; in the data active = max response mostly above about 13%, no sharp cut-off; inactive = mostly below about 14%; note: read at 38.3 µM for the half of the compounds with a filed dose; 0% is about no effect
Shiga inhibitor = inhibitors of Shiga toxin in Vero cells; Vero cells, Shiga toxin protein synthesis inhibition reporter; inhibition, % at 38.7 µM; 290,000 compounds, 9.2% hits; AID 2315; in the data active = inhibition mostly above about 28%, no sharp cut-off; inactive = mostly below about 43%; note: 0% is about no effect
Pf growth 48h = inhibits P. falciparum growth in the first generation, 48 h; 310,000 compounds, 5.9% hits; Potency, µM (doses to about 28.7 µM), for inactives: at the top dose activity change, negative = inhibition, hits mostly inhibitors; AID 504832; P. falciparum luciferase growth in erythrocytes, 48 h; note: potency is the fitted concentration of half-maximal effect; % is set by controls: 0 for no effect and ±100 for the full control effect
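In quantitative HTS format, infected erythrocytes bearing luciferase-reporter parasites were treated for a single generation at 37 C. Luminescence after adding detection reagent served as the growth measure.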
HCMV inh = blocks human cytomegalovirus replication; HFF cells, HCMV-luciferase reporter, 72 h; stronger effect = lower value; activity change, negative = inhibition, % at 57.5 µM; 410,000 compounds, 4.5% hits; in the data active = activity change below about -60%; inconclusive = no clear call, values can overlap the other calls; inactive = above about -39%; note: % is set by controls: 0 for no effect and ±100 for the full control effect
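Compounds were evaluated in HFFs infected with an HCMV luciferase reporter virus (MOI 1 PFU/cell). Luciferase in lysates collected 72 h post infection served as the replication measure.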
HCV inhibitor = inhibitors of hepatitis C virus infection | Huh7.5.1 HCVcc-Cre infection, luciferase reporter, 44 h | Potency, µM (series often up to 41.8 µM), without a hit: at the top dose activity change, negative = inhibition, most hits filed as inhibitors | 340,000 compounds, 3.4% hits | AID 651820; note: potency is the fitted concentration of half-maximal effect; % is set by controls: 0 for no effect and ±100 for the full control effect
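Infectious HCV cell culture screen: compound-treated cells (1,000/well, pre-plated 4 h) are infected with HCVcc-Cre at roughly 0.5 moi and grown 44 h. Infection is quantified by luciferase signal after 15 min substrate incubation at room temperature.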
Starred values were filed as active, the others as inactive; ? = inconclusive; nt = no result shown; [ ] = dose if it differs, or a comment. Unless noted, calls come from the whole dose curve; as a rule, active = well fitted inhibition curve with a large enough effect; inconclusive = small, poorly fitted or top-dose-only effect, or another doubt; inactive = no such curve, though single readings can be large or run the other way.

SMILES	Pf growth 96h	CHX counter	Shiga inhibitor	Pf growth 48h	HCMV inh	HCV inhibitor
CC(C)(C)N(Cc1ccccc1)C(=O)COC(=O)CNS(=O)(=O)c1ccc2ccccc2c1	8.1%	nt	nt	0.0%	?	21.5%
COc1cccc2c1Oc1nc(-c3ccccc3)nc(SCC(=O)N3CCCCC3)c1C2	nt	nt	nt	nt	29.9	nt
N#CC1(c2ccc(NC(=O)c3ccccc3F)cc2)CCCC1	?	44.8*	62.3*	191.0%	-0.1	?
Cc1ccc(C(=O)N2CCN(c3ccccc3)CC2)cc1NC(=O)c1nsc2ccccc12	nt	nt	nt	nt	7.1	nt
Cc1cccc(CSCc2ccc(C(=O)NC(C)C)o2)c1	3.7µM*	10.0	22.5	2.3%[0.00184 µM]	6.6	12.6µM*
COc1cc(SC)ccc1C(=O)OCC(=O)NC(=O)NC(C)C	59.9%	17.1*	-7.3	9.0%	-20.1	3.1%
O=C(Nc1ccc2c(c1)OCO2)N1CCCC1	24.2%	9.1	55.4*	-4.1%[5.75 µM]	-7.2	4.8%
CN1[C@@H]2CC[C@H]1CC(OC(=O)C1C=Nc3ccccc31)C2 (some centres not stated)	13.1µM*	-7.8	1.0	?	-24.8	6.1%[8.37 µM]
CC(C)CC(=O)Nc1nnc(-c2ccco2)s1	nt	29.2*	65.2	100.7%	103.7	-3.2%
O=C(c1ccccc1)c1ccc(OCCO)cc1	26.5%	15.9	38.2*	35.9%	37.7	0.3%
Cc1nnc(N2CCCC(C(=O)NCCc3ccc(Cl)cc3)C2)c2nn(-c3ccccc3)c(C)c12 (configuration not stated)	nt	nt	nt	nt	-14.0	nt
Cc1ccc2oc(=O)cc(CN3CCOCC3)c2c1	7.38µM*	-2.8	-4.6	-3.1%	34.0	-2.9%
C=CCn1c(SCC(=O)N2CCOCC2)nnc1C(C)NC(=O)c1ccccc1 (configuration not stated)	?	-1.1	-11.9	32.1%	5.9	0.4%
Cc1ccc(NC(=O)C2CCN(S(=O)(=O)c3ccc4c(c3)NC(=O)C(C)S4)CC2)cc1C (configuration not stated)	?	7.9	-6.4	10.4µM*	-61.6*	?
CC1CCC/C(=N\NC(=S)Nc2ccccc2)C1 (configuration not stated)	-4.4%	79.4*	101.9*	17.7%	41.8	37.1%
O=C1[C@H]2CCCC[C@H]2C(=O)N1CCCCN1CCN(c2nsc3ccccc23)CC1	12µM*	nt	nt	?	-61.4*	-27.7%
COc1cc(/C=N/Nc2nc(C)nc3c2cnn3-c2ccccc2)ccc1O	?	-2.4	-1.8	?	-34.3	11.2µM*
COc1cc(NC(=O)c2ccc(-c3cccc([N+](=O)[O-])c3)o2)ccc1NC(=O)C(C)C	-13.0%	2.0	-7.1	10.4µM*	13.5	?
CCn1c(CNC(=O)c2ccccc2Cl)cc2ccccc21	6.8%	14.2	24.6	-23.1%	-11.0	-24.0%
CCOC(=O)Cc1csc(NC(=O)Nc2ccc(Cl)cc2)n1	?	1.9	19.4	?	2.8	11.2µM*
CCOc1ccc(OCCn2nnc3ccccc3c2=O)cc1	116.0%	36.7*	58.5*	354.3%	-11.1	6.9%
O=C(Cc1c(F)cccc1Cl)Nc1ccccn1	?	9.9	36.7*	48.5%	95.6	17.7%
CSc1nnc(CCNC(=O)OC(C)(C)C)o1	-3.0%	13.0	54.1*	29.0%	21.1	-2.2%
CN1C(=O)c2ccccc2Sc2ccc(NC(=O)N3CCN(c4ccc(F)cc4)CC3)cc21	nt	nt	nt	nt	-97.5*	nt
Fc1cccc(NC(=S)NNc2ccccc2)c1	67.6%	34.4*	44.6*	?	?	-5.9%
SMILES	Pf growth 96h	CHX counter	Shiga inhibitor	Pf growth 48h	HCMV inh	HCV inhibitor
O=C(CCCCCn1c(=S)[nH]c2cc3c(cc2c1=O)OCO3)N1CCN(C(=O)c2ccco2)CC1	?	-4.7	-3.3	?	-10.2	?
Cc1onc(-c2c(Cl)cccc2Cl)c1-c1nc2cc(Cl)ccc2c(=O)o1	23.2%	7.1	1.1	3.5%	18.7	0.2%
CN1C(=O)c2ccccc2Sc2ccc(NC(=O)N3CCOCC3)cc21	?	-1.3	32.7	?	32.8	-4.8%
O=C(COC(=O)Cn1cnc2ccccc21)Nc1ccc2c(c1)C(=O)c1ccccc1C2=O	298.0%	67.0*	18.1*	154.3%	11.3	?
CC(CCc1ccccc1)NC(=O)CSc1n[nH]c(-c2ccccc2)n1 (configuration not stated)	nt	nt	nt	nt	-28.0	nt
Cc1ccc(OCc2nc(-c3ccc(C(=O)N4CCN(c5cccc(C(F)(F)F)c5)CC4)cc3)oc2C)cc1	nt	nt	nt	nt	0.6	nt
Cc1cc(C)n2nc(SCC(=O)N3CCC(C)CC3)nc2n1	nt	nt	nt	nt	?	-1.0%
COc1cc(NC(=O)CCc2c(C)nc3c4c(C)cc(C)nc4nn3c2C)cc(OC)c1	nt	nt	nt	nt	-35.6	nt
CC(=O)Nc1ccc(N/C=C/C(=O)c2ccc(Br)cc2)cc1	29.4%	-1.8	4.1	92.6%	nt	1.0%
O=C(NCCc1ccc(Cl)cc1)c1c2c(nc3ccccc13)C(=O)N(C1CCCCC1)C2	nt	nt	nt	nt	13.1	nt
CC1CC(C)CN(c2ccc(NS(=O)(=O)c3ccccc3)cc2C(=O)O)C1 (configuration not stated)	9.6%	4.5	0.7	20.0%	-0.8	15.0%
Cc1ccc(CNC(=O)c2ccc3nc4[nH]c5ccccc5c4nc3c2)cc1	-2.0%	6.9	-10.7	?	-101.9*	4.0%
O=C(COC(=O)C1=COCCO1)Nc1ccccc1	132.3%	52.4*	64.1*	196.0%	136.4	31.7%
O=c1c2cc(NC(=S)NCc3cccnc3)ccc2nc2n1CCCCC2	3.6%	22.5*	69.3	42.5%	-20.9	-7.9%
COc1ccc(S(=O)(=O)Nc2ccc(NC(C)=O)cc2)cc1	nt	-2.4	-7.9	-6.0%	-24.9	2.5%
Cc1ccccc1C1c2[nH]c3ccccc3c2C[C@H]2C(=O)N(c3ccccc3C(=O)NCCN3CCOCC3)C(=O)N12 (some centres not stated)	?	-4.1	-2.1	?	-31.9	?
O=C(CSc1n[nH]c(-c2ccc(F)cc2)n1)NCCc1ccccc1	nt	nt	nt	nt	86.8	nt
O=c1sc2ccccc2n1COc1ccccc1	-3.3%	14.6	47.8	-6.0%	-95.0*	19.6%
Cc1oc2c(c1C(=O)Nc1ccc(OC(F)(F)F)cc1)C1=NCCN1C=N2	nt	nt	nt	nt	-1.5	nt
COc1ccccc1CNC(=O)CCCCn1c(=O)c2ccccc2n(Cc2c(C)cc(C)cc2C)c1=O	nt	nt	nt	nt	3.7	nt
CC(C)OC(=O)CC1C(=O)NCCN1C(=S)NC(=O)c1ccc(F)cc1 (configuration not stated)	2.8%	-1.4	-5.3	1.0%	?	18.7%
O=C(/C=C/Nc1ccc(F)cc1)c1ccc(Oc2ncccn2)cc1	14.6%	15.4*	37.9	30.1%	-12.9	-27.4%
O=C(CN1C(=O)C2C3C=CC(C4CC34)C2C1=O)Nc1cnc2ccccc2c1 (configuration not stated)	26.8%	13.5	36.4	-6.4%	-6.6	?
COc1ccc(CNC(=O)Cn2c(=O)nc(-c3ccccc3F)c3cc(Cl)ccc32)cc1OC	nt	nt	nt	nt	1.0	nt
